# From PubChem BioAssay
# An excerpt weighted towards active compounds, which were near 4.3% of everything screened.
# ADAM17 inh – ADAM17 inhibition, QFRET primary screen; P78536; recombinant ADAM17, EDANS/DABCYL FRET peptide cleavage; inhibition, % at 6.95 µM; 0.83% of 370,000 active;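 active = inhibition above the mean of compounds lying between control limits plus 3 SD, set per campaign, cut at about 8.5% in these data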;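 note: 0% = DMSO-only wells as the low control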
# Target sequence (P78536 215-824 limits assumed): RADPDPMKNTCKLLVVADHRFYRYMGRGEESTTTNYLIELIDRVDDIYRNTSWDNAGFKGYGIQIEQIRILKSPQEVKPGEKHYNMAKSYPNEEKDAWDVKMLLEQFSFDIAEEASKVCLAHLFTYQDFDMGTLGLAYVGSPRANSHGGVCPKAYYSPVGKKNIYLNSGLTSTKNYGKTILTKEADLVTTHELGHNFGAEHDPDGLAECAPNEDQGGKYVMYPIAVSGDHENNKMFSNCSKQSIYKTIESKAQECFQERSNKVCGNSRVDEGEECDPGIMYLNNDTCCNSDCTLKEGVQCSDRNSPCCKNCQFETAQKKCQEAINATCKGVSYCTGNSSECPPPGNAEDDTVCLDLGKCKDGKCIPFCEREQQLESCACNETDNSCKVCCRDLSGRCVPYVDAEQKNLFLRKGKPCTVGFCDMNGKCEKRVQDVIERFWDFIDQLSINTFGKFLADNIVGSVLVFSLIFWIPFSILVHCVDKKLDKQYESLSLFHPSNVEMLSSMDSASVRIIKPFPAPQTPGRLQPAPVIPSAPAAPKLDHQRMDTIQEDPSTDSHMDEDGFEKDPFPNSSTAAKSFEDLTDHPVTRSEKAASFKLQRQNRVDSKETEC
# NR3A LBD binder – modulates the human NR3A ligand-binding domain. NR3A LBD differential scanning fluorimetry, Tm shift; 0% = protein alone, 100% = glycine-bound protein. Tm shift relative to glycine control, % at 25 µM. 2.5% of 340,000 active. AID 1259313;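 active = melting temperature shift of at least 10% of the positive control shift, at one fixed dose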
# FAS-TE inh – FAS thioesterase (human) inhibition | inhibition, % at 15 µM | 0.67% of 360,000 active | recombinant FAS-TE, OMFH fluorogenic substrate, fluorescence endpoint | P49327;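 active = compounds whose normalised, plate-corrected inhibition of enzyme fluorescence in the single-dose primary screen is 50% or more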;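 note: 0% = DMSO with enzyme and 100% = substrate without enzyme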
# HGIII-sPLA2 inh – Blocks human group III sPLA2 activity; Q9NZ20; 0.56% of 370,000 active; inhibition, % at 12.2 µM; QFRET BODIPY PC-A2 liposome hydrolysis, fluorescence;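 active = inhibition above mean plus 3 SD of compounds lying within the high and low control bounds, cut at about 19% in these data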;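 note: 0% = median of test compound wells and 100% = no enzyme DMSO wells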
# ADAM10 inh – inhibits human ADAM10; O14672; recombinant ADAM10, EDANS/DABCYL FRET peptide cleavage, 3 h; inhibition, % at 7 µM; 0.62% of 370,000 active; AID 720582;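 active = inhibition above a per-campaign cutoff equal to the mean of compounds falling between control-based bounds plus 3 SD, cut at about 20% in these data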;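 note: 0% = DMSO wells while the 100% control is not disclosed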
# Starred values were filed as active, the others as inactive; / = not tested or not shown; ! = not confirmed by another sample.
SMILES,ADAM17 inh,NR3A LBD binder,FAS-TE inh,HGIII-sPLA2 inh,ADAM10 inh
CSc1nc(-c2ccc(Cl)cc2)c(C#N)c(=O)[nH]1,-1.5,37.9*,-2.9,-12.2,-1.2
COc1cc(/C=C/C(O)=C/C(=O)/C=C/c2ccc(O)cc2)ccc1O,0.3,23.2*,0.2,-17.7,-8.9
Cc1cc(N2CCC[C@@H]2C)nc2ccccc12,-27.4,/,/,15.4,-63.9
Cc1cc(C2N=C(N)Nc3nc4ccccc4n32)c(C)n1-c1ccccc1Cl (configuration not stated),1.6,12.1*,-6.5,-0.6,-5.0
Cc1cccc(-c2nc(Nc3cccc(O)c3)c3ccccc3n2)c1,-15.1,32.3*,21.9,-45.1,-29.8
COc1ccc(Nc2ncnc3sc(-c4ccccc4)cc23)cc1,-49.8,16.4*,30.2,0.5,-180.7
Cc1ccc(CN2C(=O)c3ccccc3NC2c2cc(Br)ccc2O)cc1 (configuration not stated),-137.5,21.7*,1.5,-12.2,-291.9
COc1ccc(CCNC(=S)NCCc2ccc(OC)c(OC)c2)cc1OC,-1.6,27.1*,-8.1,7.6,2.3
O=C(CCc1ccc(Oc2cc([N+](=O)[O-])cc([N+](=O)[O-])c2)cc1)Nc1cccc(Cl)c1,5.0,10.6*,39.7,-10.4,9.0
COc1ccc(S(=O)(=O)n2c(C)nc3ccccc32)cc1C,-3.2,-1.0,-3.2,-4.0,-6.9
CCc1cc2c(nc1CC)CCCN2CCOC,-100.0,/,/,-1.2,-357.9
NC(=O)c1ccccc1NC(=O)CCCCCn1nnc2ccccc2c1=O,-5.2,11.8*,-5.4,2.4,-2.0
COc1cccc(NC(=O)CC(=O)c2ccc([N+](=O)[O-])cc2)c1,3.8,17.3*,41.4,7.7,10.9
Cc1[nH]c2ccccc2c1/C=N/NC(=S)NCc1ccccc1,5.4,22.7*,11.8,-10.6,13.7
COc1cc2c(cc1NC(=O)COc1ccccc1OC)oc1ccccc12,-4.5,-1.6,-4.3,1.8,2.3
CCc1ccccc1N=Nc1c(N)[nH]n(-c2ccccc2)c1=O,3.4,/,/,11.7,8.9
O=C(CN1C(=O)NC2(CCCC2)C1=O)N1CCN(S(=O)(=O)c2cccc(F)c2)CC1,3.2,15.9*,-4.4,5.2,8.8
Cc1cc(C)cc(NC(=O)Nc2ccc3c(c2)CCC3)c1,0.2,11.5*,-7.0,3.6,-4.2
Cc1ccc(-c2nnc(Nc3ccc4c(c3)OCO4)c3ccccc23)cc1S(=O)(=O)NCCO,1.6,-2.6,0.1,-9.4,2.2
Cc1ccc(S(=O)(=O)Nc2ccc(C(=O)NCc3ccccn3)cc2)cc1,-3.6,13.1*,-0.5,-1.9,-4.5
COc1ccc(OC)c(-c2nc(C(=O)NC3CCN(Cc4ccccc4)CC3)cc3c2[nH]c2ccccc23)c1,-14.8,-1.9,28.9,-3.2,-88.5
CC(=O)c1ccc(NS(=O)(=O)c2ccc(N/C=C/C(=O)c3ccc(F)cc3)cc2)cc1,1.1,15.9*,18.7,-34.0,2.5
O=C(N/N=C/c1cccc(Oc2ccccc2)c1)c1ccncc1,-1.6,5.7,-1.1,-0.2,-2.6
C[C@@H]1COc2cc(Br)ccc2S(=O)(=O)N1Cc1cn(CC2CCCCC2)nn1,-0.4,/,/,2.4,1.3
C(=N\Nc1ncnc2ccccc12)/c1ccccc1,-16.1,-45.0,-1.5,-0.1,-37.0
SMILES,ADAM17 inh,NR3A LBD binder,FAS-TE inh,HGIII-sPLA2 inh,ADAM10 inh
COc1cc(/C=C2\SC(=N)N(c3ccc4c(c3)OCO4)C2=O)cc(OC)c1O,-0.8,10.8*,8.0,-10.4,-4.7
C=CCn1c(C)cc(C(=O)COC(=O)c2n[nH]c(=O)c3ccccc23)c1C,-1.7,-0.6,-5.2,4.6,-8.8
COc1cccc(/C=C/C(=O)Nc2cccc(C(C)=O)c2)c1OC,0.8,15.3*,7.0,-12.2,-4.9
COc1cc(C(=O)Nc2ccccc2N2CCOCC2)ccc1OCc1c(C)noc1C,-0.1,11.5*,2.5,-4.4,0.5
O=C(N/N=C/c1coc2ccccc2c1=O)c1cccc([N+](=O)[O-])c1,-20.8,-4.7,19.2,1.8,4.8
CN(C)c1ccc(N=Nc2nc3ccccc3n2C)cc1,2.3,-2.2,18.3,32.4*,12.0
CCc1ccc(Nc2nnc(SCC(=O)Nc3sccc3C(N)=O)s2)cc1,3.2,10.2*,8.4,-25.2,7.1
